Experimental data published in paper PMC7862700, “An all-to-all approach to the identification of sequence-specific readers for epigenetic DNA modifications on cytosine”.

Assays:
Test in all cases: DAPPL (digital affinity profiling via proximity ligation, sequencing); 10 mM Tris-HCl pH 7.5, 50 mM NaCl, 1 mM DTT, 4% glycerol, room temperature, 30 min; GST-TFs on glutathione beads, 16-mer random dsDNA library, 0.1% formaldehyde crosslink after washing; high values mean tight binding
ELK3 = target: T1, ELK3 (Homo sapiens, UniProt P41970 1-407); conditions: protein: recombinant; tags: N-terminal GST; dsDNA, one strand shown
T1 sequence: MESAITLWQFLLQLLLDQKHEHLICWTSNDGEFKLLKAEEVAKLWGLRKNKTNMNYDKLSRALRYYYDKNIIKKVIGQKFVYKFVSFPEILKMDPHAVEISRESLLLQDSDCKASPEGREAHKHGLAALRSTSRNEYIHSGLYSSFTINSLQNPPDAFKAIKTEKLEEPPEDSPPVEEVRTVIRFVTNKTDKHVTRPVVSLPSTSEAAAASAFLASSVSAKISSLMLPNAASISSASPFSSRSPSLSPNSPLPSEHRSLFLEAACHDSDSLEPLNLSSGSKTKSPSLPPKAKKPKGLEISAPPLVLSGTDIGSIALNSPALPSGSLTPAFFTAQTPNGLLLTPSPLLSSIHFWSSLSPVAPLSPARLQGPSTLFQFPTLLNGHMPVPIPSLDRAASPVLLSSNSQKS
In short: (§1)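 Yeast served to express human transcription factors as GST fusions, which were then captured on glutathione beads and labelled with DNA barcodes. Pooled with a tag-only sample, they were incubated with 200 nmole of a 16-mer random double-stranded DNA library for 30 min at room temperature in Tris/NaCl/DTT/glycerol buffer, washed, crosslinked with 0.1% formaldehyde, ligated by proximity, amplified by PCR and sequenced. Dividing each hexamer's read frequency for a factor by its frequency for the tag-only sample gives the binding signal.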

HSF1 = HSF1 (Homo sapiens, UniProt Q00613 1-529); conditions: protein: recombinant; tags: N-terminal GST; chain copies: 3; dsDNA, one strand shown
Sequence of HSF1 (Q00613 whole entry): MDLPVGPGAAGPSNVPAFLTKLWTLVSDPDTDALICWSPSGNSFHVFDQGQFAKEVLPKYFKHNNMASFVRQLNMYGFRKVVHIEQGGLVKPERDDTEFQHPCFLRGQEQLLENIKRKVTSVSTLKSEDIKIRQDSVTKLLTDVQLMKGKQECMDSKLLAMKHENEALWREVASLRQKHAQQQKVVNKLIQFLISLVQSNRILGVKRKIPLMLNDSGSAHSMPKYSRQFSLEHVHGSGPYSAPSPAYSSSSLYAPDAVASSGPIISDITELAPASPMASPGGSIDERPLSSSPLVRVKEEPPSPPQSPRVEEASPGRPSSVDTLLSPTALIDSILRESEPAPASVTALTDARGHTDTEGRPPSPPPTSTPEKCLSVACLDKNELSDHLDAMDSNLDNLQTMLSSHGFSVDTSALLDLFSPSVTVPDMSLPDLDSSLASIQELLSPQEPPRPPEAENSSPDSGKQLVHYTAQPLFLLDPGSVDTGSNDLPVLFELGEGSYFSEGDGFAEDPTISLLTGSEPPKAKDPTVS
In short: as §1

SPIC = target: T2, SPIC (Homo sapiens, UniProt Q8N5J4 1-248); conditions: protein: recombinant; tags: N-terminal GST; dsDNA, one strand shown
T2 sequence: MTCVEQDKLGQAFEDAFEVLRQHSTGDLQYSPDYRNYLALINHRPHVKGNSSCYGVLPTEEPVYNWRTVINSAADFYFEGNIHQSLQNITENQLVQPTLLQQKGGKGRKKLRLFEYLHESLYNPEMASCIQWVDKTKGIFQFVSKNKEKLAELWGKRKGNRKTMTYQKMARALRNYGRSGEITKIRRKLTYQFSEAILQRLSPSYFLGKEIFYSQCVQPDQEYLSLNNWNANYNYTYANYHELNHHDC
In short: as §1

ELF3 = target: T3, ELF3 (Homo sapiens, UniProt P78545 1-371); conditions: protein: recombinant; tags: N-terminal GST; dsDNA, one strand shown
T3 sequence: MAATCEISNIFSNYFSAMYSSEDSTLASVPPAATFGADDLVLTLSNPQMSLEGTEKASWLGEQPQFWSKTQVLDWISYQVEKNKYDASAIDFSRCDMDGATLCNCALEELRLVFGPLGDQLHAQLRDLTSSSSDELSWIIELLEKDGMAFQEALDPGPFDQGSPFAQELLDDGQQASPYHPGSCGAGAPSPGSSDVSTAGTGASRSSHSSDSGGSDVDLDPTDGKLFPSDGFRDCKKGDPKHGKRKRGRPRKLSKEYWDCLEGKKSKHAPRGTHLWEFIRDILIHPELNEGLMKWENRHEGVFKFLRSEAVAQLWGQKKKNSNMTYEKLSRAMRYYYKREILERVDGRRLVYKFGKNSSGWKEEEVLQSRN
In short: as §1

ELK1 = target: T4, ELK1 (Homo sapiens, UniProt P19419 1-428); conditions: protein: recombinant; tags: N-terminal GST; dsDNA, one strand shown
T4 sequence: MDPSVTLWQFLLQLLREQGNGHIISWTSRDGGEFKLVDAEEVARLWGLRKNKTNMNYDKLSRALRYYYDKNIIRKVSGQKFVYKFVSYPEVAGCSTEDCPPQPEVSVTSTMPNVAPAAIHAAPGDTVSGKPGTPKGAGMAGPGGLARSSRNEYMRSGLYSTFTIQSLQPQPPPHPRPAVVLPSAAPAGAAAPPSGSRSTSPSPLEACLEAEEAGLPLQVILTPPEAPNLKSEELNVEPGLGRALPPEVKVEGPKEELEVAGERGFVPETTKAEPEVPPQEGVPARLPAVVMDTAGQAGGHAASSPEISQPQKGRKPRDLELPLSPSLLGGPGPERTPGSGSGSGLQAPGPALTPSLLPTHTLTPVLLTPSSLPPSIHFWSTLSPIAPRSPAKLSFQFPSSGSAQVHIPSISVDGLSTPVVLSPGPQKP
In short: as §1

GABPA = target: T5, GABPA (Homo sapiens, UniProt Q06546 1-454); conditions: protein: recombinant; tags: N-terminal GST; dsDNA, one strand shown
T5 sequence: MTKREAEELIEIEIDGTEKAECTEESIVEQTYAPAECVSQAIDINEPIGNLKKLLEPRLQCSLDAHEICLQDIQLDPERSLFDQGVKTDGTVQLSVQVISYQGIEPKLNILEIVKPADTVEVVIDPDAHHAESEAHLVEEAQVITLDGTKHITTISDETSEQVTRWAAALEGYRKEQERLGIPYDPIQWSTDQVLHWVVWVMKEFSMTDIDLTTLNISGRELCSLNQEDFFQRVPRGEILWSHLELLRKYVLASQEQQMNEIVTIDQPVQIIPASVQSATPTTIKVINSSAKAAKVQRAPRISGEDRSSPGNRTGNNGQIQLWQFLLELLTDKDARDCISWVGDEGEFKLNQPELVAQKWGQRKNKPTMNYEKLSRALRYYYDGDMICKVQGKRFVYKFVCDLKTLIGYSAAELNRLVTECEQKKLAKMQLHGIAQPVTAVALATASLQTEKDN
In short: as §1

FEV = target: T6, FEV (Homo sapiens, UniProt Q99581 1-238); conditions: protein: recombinant; tags: N-terminal GST; dsDNA, one strand shown
T6 sequence: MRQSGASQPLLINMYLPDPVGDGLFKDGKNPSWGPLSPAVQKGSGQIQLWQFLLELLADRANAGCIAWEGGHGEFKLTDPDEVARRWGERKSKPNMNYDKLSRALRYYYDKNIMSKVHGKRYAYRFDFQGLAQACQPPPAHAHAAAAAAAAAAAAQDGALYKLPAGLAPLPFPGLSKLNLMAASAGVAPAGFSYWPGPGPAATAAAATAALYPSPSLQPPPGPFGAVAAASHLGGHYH
In short: as §1

ELK4 = target: T7, ELK4 (Homo sapiens, UniProt P28324-2 1-405); conditions: protein: recombinant; tags: N-terminal GST; dsDNA, one strand shown
T7 sequence: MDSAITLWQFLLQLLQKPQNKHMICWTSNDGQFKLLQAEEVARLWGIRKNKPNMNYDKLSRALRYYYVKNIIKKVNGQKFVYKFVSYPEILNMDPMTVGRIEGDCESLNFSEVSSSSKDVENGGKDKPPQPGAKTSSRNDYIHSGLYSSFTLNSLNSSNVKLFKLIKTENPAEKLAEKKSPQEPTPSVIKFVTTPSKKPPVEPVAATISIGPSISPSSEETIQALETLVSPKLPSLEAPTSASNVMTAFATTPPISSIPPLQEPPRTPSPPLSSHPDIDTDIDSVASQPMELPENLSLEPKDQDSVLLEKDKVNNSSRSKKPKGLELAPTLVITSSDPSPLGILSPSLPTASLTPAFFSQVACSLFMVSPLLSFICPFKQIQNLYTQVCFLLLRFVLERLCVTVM
In short: as §1

ETV2 = target: T8, ETV2 (Homo sapiens, UniProt O00321 1-342); conditions: protein: recombinant; tags: N-terminal GST; dsDNA, one strand shown
T8 sequence: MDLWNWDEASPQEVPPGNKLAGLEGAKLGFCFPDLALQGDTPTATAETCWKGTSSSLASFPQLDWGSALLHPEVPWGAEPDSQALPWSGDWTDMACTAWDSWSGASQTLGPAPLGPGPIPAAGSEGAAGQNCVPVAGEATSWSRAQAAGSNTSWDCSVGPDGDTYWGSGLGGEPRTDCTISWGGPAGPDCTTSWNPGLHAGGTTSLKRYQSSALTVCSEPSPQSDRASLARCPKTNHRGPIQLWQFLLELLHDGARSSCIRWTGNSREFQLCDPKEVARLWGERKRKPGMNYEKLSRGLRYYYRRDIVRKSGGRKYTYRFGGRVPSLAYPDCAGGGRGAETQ
In short: as §1

CRX = CRX (Homo sapiens, UniProt O43186 1-299); conditions: protein: recombinant; tags: N-terminal GST; dsDNA, one strand shown
Sequence of CRX (O43186 whole entry): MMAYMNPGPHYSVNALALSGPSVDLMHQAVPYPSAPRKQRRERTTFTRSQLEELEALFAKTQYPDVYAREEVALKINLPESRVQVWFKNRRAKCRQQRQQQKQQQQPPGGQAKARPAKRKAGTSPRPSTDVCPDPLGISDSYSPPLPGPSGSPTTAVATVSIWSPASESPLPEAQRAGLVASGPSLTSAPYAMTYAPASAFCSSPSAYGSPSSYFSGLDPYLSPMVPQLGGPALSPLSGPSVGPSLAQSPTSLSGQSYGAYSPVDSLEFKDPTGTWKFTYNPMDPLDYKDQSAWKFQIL
In short: as §1

ETV1 = ETV1 (Homo sapiens, UniProt P50549 1-477); conditions: protein: recombinant; tags: N-terminal GST; dsDNA, one strand shown
Sequence of ETV1 (P50549 whole entry): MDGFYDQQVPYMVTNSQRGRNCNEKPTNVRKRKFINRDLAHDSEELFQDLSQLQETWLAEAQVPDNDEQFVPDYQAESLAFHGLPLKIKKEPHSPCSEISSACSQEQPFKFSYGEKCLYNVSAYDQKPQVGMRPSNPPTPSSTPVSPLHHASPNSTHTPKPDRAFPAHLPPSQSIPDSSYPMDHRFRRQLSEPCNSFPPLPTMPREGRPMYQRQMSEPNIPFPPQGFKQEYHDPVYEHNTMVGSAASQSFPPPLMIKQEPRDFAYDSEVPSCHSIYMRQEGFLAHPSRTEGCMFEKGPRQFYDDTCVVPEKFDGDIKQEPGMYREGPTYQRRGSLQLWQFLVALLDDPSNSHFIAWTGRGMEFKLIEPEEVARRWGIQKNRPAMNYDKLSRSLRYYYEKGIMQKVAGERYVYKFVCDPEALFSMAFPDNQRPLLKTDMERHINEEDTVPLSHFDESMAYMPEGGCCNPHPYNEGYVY
In short: as §1

ETV3L = target: T9, ETV3L (Homo sapiens, UniProt Q6ZN32 1-361); conditions: protein: recombinant; tags: N-terminal GST; dsDNA, one strand shown
T9 sequence: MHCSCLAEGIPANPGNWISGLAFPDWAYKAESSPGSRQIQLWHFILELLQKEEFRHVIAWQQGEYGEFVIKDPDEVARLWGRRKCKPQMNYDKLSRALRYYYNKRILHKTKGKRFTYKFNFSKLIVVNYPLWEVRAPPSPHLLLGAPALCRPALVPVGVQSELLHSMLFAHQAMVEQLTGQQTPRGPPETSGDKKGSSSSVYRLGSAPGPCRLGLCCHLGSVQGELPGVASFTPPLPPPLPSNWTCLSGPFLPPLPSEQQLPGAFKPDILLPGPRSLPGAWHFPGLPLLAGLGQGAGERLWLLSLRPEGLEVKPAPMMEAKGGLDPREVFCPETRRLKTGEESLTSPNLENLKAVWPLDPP
In short: as §1

SPDEF = target: T10, SPDEF (Homo sapiens, UniProt O95238 1-335); conditions: protein: recombinant; tags: N-terminal GST; dsDNA, one strand shown
T10 sequence: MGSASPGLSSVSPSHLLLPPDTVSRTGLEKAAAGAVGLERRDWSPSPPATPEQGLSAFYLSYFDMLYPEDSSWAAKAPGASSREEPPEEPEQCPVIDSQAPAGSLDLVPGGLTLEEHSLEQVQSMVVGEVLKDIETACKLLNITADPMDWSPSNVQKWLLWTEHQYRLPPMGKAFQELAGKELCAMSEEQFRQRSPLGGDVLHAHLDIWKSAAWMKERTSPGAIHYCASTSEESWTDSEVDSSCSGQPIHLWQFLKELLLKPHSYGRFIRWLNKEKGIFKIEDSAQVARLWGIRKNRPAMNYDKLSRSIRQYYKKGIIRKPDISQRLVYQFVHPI
In short: as §1

ETV7 = target: T11, ETV7 (Homo sapiens, UniProt Q9Y603 1-341); conditions: protein: recombinant; tags: N-terminal GST; dsDNA, one strand shown
T11 sequence: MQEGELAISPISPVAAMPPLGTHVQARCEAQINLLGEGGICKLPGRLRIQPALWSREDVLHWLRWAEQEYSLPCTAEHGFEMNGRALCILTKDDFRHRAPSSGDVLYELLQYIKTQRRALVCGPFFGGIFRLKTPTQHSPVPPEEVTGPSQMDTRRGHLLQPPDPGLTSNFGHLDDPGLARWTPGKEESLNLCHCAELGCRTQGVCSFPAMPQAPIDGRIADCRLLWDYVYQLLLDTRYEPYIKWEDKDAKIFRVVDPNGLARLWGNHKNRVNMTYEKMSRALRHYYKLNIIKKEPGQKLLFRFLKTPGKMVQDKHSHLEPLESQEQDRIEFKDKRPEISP
In short: as §1

| Sequence | binding signal (ELK3) | binding signal (HSF1) | binding signal (SPIC) | binding signal (ELF3) | binding signal (ELK1) | binding signal (GABPA) | binding signal (FEV) | binding signal (ELK4) | binding signal (ETV2) | binding signal (CRX) | binding signal (ETV1) | binding signal (ETV3L) | binding signal (SPDEF) | binding signal (ETV7) |
| --- | --- | --- | --- | --- | --- | --- | --- | --- | --- | --- | --- | --- | --- | --- |
| CCAGCA | 1 fold enrichment (6-mer frequency, TF over GST control) | 1.21 fold enrichment (6-mer frequency, TF over GST control) | 1.1 fold enrichment (6-mer frequency, TF over GST control) | 1.06 fold enrichment (6-mer frequency, TF over GST control) |  |  |  |  |  |  |  |  |  |  |
| TAGACA | 1.02 fold enrichment (6-mer frequency, TF over GST control) | 1.11 fold enrichment (6-mer frequency, TF over GST control) |  | 1.01 fold enrichment (6-mer frequency, TF over GST control) | 1.07 fold enrichment (6-mer frequency, TF over GST control) | 1.01 fold enrichment (6-mer frequency, TF over GST control) | 1.02 fold enrichment (6-mer frequency, TF over GST control) | 1.11 fold enrichment (6-mer frequency, TF over GST control) | 1.01 fold enrichment (6-mer frequency, TF over GST control) | 1.03 fold enrichment (6-mer frequency, TF over GST control) | 1.01 fold enrichment (6-mer frequency, TF over GST control) | 1.01 fold enrichment (6-mer frequency, TF over GST control) | 1.03 fold enrichment (6-mer frequency, TF over GST control) | 1.07 fold enrichment (6-mer frequency, TF over GST control) |
